Results reported in publication PMC11006913.

Target: HOXB9 (Homo sapiens, UniProt P17482 171-250)
Assay: PBM; 200 nM protein, PBS
Settings: dsDNA, one strand shown

HOXB9, sequence (P17482 171-250): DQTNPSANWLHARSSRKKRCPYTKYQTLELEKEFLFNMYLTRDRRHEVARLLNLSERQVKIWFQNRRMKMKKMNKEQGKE

First: AATTGCTA
Second: AACCCATT
The binding signal of the first is higher: 10.7 upbm affinity estimate (log intensity, higher = more binding, comparable within an allelic series) for the first, 10.5 upbm affinity estimate (log intensity, higher = more binding, comparable within an allelic series) for the second.

Going from TACTGTAA to AATCAATA, the binding signal rises from 10.2 upbm affinity estimate (log intensity, higher = more binding, comparable within an allelic series) to 10.5 upbm affinity estimate (log intensity, higher = more binding, comparable within an allelic series).

Compared with ATGATTTA, AATACAAT is lower in binding signal: 10.6 upbm affinity estimate (log intensity, higher = more binding, comparable within an allelic series) for the first, 10 upbm affinity estimate (log intensity, higher = more binding, comparable within an allelic series) for the second.

First: ATAGATAA
Second: AAGCAATA
The binding signal of the first is higher: 10.4 upbm affinity estimate (log intensity, higher = more binding, comparable within an allelic series) for the first, 10.1 upbm affinity estimate (log intensity, higher = more binding, comparable within an allelic series) for the second.

First: AGGCTAAT
Second: TAACTTAA
The binding signal of the first is lower: 9.89 upbm affinity estimate (log intensity, higher = more binding, comparable within an allelic series) for the first, 10.2 upbm affinity estimate (log intensity, higher = more binding, comparable within an allelic series) for the second.

Compared with AATACCAT, ATTTAATC is higher in binding signal: 9.98 upbm affinity estimate (log intensity, higher = more binding, comparable within an allelic series) for the first, 10.8 upbm affinity estimate (log intensity, higher = more binding, comparable within an allelic series) for the second.

Compared with CATTACTA, AAGTAATC is lower in binding signal: 10.6 upbm affinity estimate (log intensity, higher = more binding, comparable within an allelic series) for the first, 9.94 upbm affinity estimate (log intensity, higher = more binding, comparable within an allelic series) for the second.

Going from CCATTTTC to CATAATCG, the binding signal rises from 10.1 upbm affinity estimate (log intensity, higher = more binding, comparable within an allelic series) to 10.5 upbm affinity estimate (log intensity, higher = more binding, comparable within an allelic series).

Compared with CATTTAAA, AATGCAAT is lower in binding signal: 10.7 upbm affinity estimate (log intensity, higher = more binding, comparable within an allelic series) for the first, 10.3 upbm affinity estimate (log intensity, higher = more binding, comparable within an allelic series) for the second.

Compared with AGGAATAA, AACATATG is lower in binding signal: 9.91 upbm affinity estimate (log intensity, higher = more binding, comparable within an allelic series) for the first, 9.86 upbm affinity estimate (log intensity, higher = more binding, comparable within an allelic series) for the second.

First: AAGATCAT
Second: TAAACTAA
The binding signal of the first is lower: 9.78 upbm affinity estimate (log intensity, higher = more binding, comparable within an allelic series) for the first, 10.3 upbm affinity estimate (log intensity, higher = more binding, comparable within an allelic series) for the second.

Going from ACATTACA to ATTACGTC, the binding signal falls from 10.6 upbm affinity estimate (log intensity, higher = more binding, comparable within an allelic series) to 10 upbm affinity estimate (log intensity, higher = more binding, comparable within an allelic series).

First: ATATTTCC
Second: AAATCTTA
The binding signal of the first is higher: 9.97 upbm affinity estimate (log intensity, higher = more binding, comparable within an allelic series) for the first, 9.84 upbm affinity estimate (log intensity, higher = more binding, comparable within an allelic series) for the second.

First: CGTTTAAA
Second: AGAAATTA
The binding signal of the first is lower: 10.2 upbm affinity estimate (log intensity, higher = more binding, comparable within an allelic series) for the first, 10.7 upbm affinity estimate (log intensity, higher = more binding, comparable within an allelic series) for the second.

Target: T1, SIX6 (Homo sapiens, UniProt O95475 114-200, T139Q)
T1 sequence: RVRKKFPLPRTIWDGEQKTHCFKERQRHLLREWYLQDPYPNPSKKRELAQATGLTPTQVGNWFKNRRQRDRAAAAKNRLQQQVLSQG
Assay: PBM; 200 nM protein, PBS
Settings: dsDNA, one strand shown

Going from CGGATCAC to AGATACCC, the binding signal rises from 11.1 upbm affinity estimate (log intensity, higher = more binding, comparable within an allelic series) to 11.2 upbm affinity estimate (log intensity, higher = more binding, comparable within an allelic series).

Going from AGGTATCG to GATACCCA, the binding signal rises from 11.1 upbm affinity estimate (log intensity, higher = more binding, comparable within an allelic series) to 11.2 upbm affinity estimate (log intensity, higher = more binding, comparable within an allelic series).
